High-throughput results deposited in PubChem by National Center for Advancing Translational Sciences (NCATS).
Hits are enriched below; roughly 22% of the tested compounds scored in any of these assays.
CHX counter: counter-screen for Shiga toxin inhibitors: cycloheximide protein synthesis inhibition | AID 2314 | cell reporter, cycloheximide protein synthesis inhibition counterscreen | max response, % | 12% of 300,000 active; in the data active = max response mostly above about 13%, no sharp cut-off; inactive = mostly below about 14%; note: read at 38.3 µM for the half of the compounds with a filed dose; 0% is about no effect
Shiga inhibitor: Shiga toxin inhibition. Vero cells, Shiga toxin protein synthesis inhibition reporter. inhibition, % at 38.7 µM. 9.2% of 290,000 active. AID 2315; in the data active = inhibition mostly above about 28%, no sharp cut-off; inactive = mostly below about 43%; note: 0% is about no effect
Pf growth 96h: inhibits malaria parasite growth, 96 h. P. falciparum luciferase reporter growth, 96 h. Potency, µM (doses to about 28.7 µM), without a hit: top-dose activity change, negative = inhibition, hits mostly inhibitors. 6.9% of 320,000 active; note: potency is the fitted concentration of half-maximal effect; % is set by controls: 0 for no effect and ±100 for the full control effect
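Readout is luminescence from an integrated firefly luciferase in P. falciparum. Red cells, 2% hematocrit and 0.05% parasitemia final, were cultured with compound through two parasite generations (96 hours) at 37 C, 5% CO2.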
Pf growth 48h: inhibits P. falciparum growth in the first generation, 48 h; Potency, µM (titrated, usually from 28.7 µM), inactives show top-dose activity change, negative = inhibition, usual class: inhibitors; P. falciparum luciferase growth in erythrocytes, 48 h; 5.9% of 310,000 active; AID 504832; note: potency is the fitted concentration of half-maximal effect; % is set by controls: 0 for no effect and ±100 for the full control effect
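First compound was added to culture medium, then infected red cells at 0.1% parasitemia and 2% hematocrit (final). After incubation at 37 C under 5% CO2, luciferase detection reagent was dispensed and light output recorded.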
LmPK inhibitor: inhibitors of Leishmania mexicana pyruvate kinase. purified LmPK, Kinase-Glo ATP luminescence, 1 h. Potency, µM (highest dose often 57.5 µM), without a hit: at the top dose activity change, negative = inhibition, actives largely listed as inhibitors. 0.37% of 290,000 active; note: potency is the fitted concentration of half-maximal effect; % is set by controls: 0 for no effect and ±100 for the full control effect
Target sequence (Q27686 whole entry, looked up): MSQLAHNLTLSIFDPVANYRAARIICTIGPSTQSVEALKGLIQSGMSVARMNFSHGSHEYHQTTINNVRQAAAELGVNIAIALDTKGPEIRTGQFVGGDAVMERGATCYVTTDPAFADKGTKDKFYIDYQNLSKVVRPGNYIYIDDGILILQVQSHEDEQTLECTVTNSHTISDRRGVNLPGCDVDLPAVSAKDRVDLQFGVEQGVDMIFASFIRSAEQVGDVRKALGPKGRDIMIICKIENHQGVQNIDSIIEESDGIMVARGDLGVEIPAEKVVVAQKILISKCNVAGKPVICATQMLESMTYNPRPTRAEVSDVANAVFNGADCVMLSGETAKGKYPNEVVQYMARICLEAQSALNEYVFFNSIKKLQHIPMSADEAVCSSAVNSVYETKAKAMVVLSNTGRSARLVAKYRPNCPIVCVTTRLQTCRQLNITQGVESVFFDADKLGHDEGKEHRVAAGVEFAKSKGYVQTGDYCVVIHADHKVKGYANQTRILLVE
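Purified LmPK (0.1 nM) with 0.5 mM PEP and 0.1 mM ADP in imidazole buffer pH 7.2 with MgCl2/KCl, 1 h at room temperature. ATP formed was read by luciferase luminescence and normalized to no-enzyme and uninhibited controls.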
Numbers without * were called inactive; i = inactive; ? = inconclusive; . = not tested or not shown; + = active, no number; [ ] = another dose, or the depositor's remark. Unless noted, calls come from the whole dose curve; as a rule, active = well fitted inhibition curve with a large enough effect; inconclusive = small, poorly fitted or top-dose-only effect, or another doubt; inactive = no such curve, though single readings can be large or run the other way.

SMILES	CHX counter	Shiga inhibitor	Pf growth 96h	Pf growth 48h	LmPK inhibitor
CCN(C(=O)Cn1ccc(C(F)(F)F)n1)c1c(N)n(Cc2ccccc2)c(=O)[nH]c1=O	.	.	-22%	-6%	.
Cn1c(SCc2ccc(Cl)cc2)nc(C(F)(F)F)cc1=O	7	-17	-19%	53%	2%
CCOC(=O)c1c(NC(=O)C2CCCCC2C(=O)O)sc2c1CCCCC2 (stereo not drawn)	-5	-19	17%	8%	1%
CC(=O)c1ccc(-c2cccc(-c3nc4ccccn4c3NC3CCCCC3)c2)cc1	.	.	?	12µM*	.
COc1cc(C(=O)Nc2ccc(C#N)cc2)c([N+](=O)[O-])cc1OC	-1	3	10µM*	8%	11%
O=c1[nH]nc(-c2ccccc2)c2ccccc12	4	-4	30%	?	-1%
O=C(CSCc1ccccc1)Nc1ccc(F)c(F)c1	47*	73*	-2%	57%	2%
CN(Cc1cnn(C)c1)Cc1nc(-c2ccc(Cl)cc2)no1	16*	41	9.3µM*	48%	7%
COc1ccccc1CNC(=O)COC(=O)c1n[nH]c2ccccc12	13	12	?	.	10%
Cc1ccc(CNC(=O)COc2ccccc2-c2ccccc2)cc1	-1	12	10µM*	-14%	0%
CCCCC1=CC2=CC(=O)C(C)(OC(=O)CC)C(=O)C2=CN1CCc1c[nH]c2ccccc12 (stereo not drawn)	7	6	10µM*	8.3µM*	0%[11.5 µM]
Cn1cc(Br)c(C(=O)N/N=C/c2cccc(OC3CSC3)c2)n1	57*	+	-3%	34%	-10%
Cc1ccsc1C(=O)N1CCCC(N(C)Cc2ccccc2)C1 (stereo not drawn)	-3	-10	-67%	26%	-1%
COc1ccccc1-n1c(SCC(=O)Nc2cc(C)on2)nc2c([nH]c3ccccc32)c1=O	8	10	12µM*	-21%	-4%
COc1ccc(CCNc2ncccc2C#N)cc1OC	44*	88*	125%	131%	1%
Cc1cc(=O)oc2c3c(cc(OCC(=O)NCC4CCC(C(=O)O)CC4)c12)OC(C)(C)CC3 (stereo not drawn)	1	-1	?	?	-5%
O=C(Nc1ccccc1C(=O)N1CCCC1)c1ccc(Cl)c([N+](=O)[O-])c1	-3	-10	?	-13%	2%
COc1cc(C(=S)N2CCCCC2)ccc1OCC(=O)Nc1ccccc1Cl	-5	8	0%	-16%[5.75 µM]	3%
Cc1ccc(S(=O)(=O)N2CCN(C(=O)c3cc4c(C)nn(-c5ccccc5C)c4s3)CC2)cc1	-4	-12	3.3µM*	4.7µM*	0%
CC(C)Cn1c(N)c(C(=O)COC(=O)CCNS(=O)(=O)c2ccccc2)c(=O)n(C)c1=O	.	.	4%	15%	.
COC(=O)CC(=O)CSc1nc2c(cc1C#N)CCCCC2	46*	105*	.	99%	-19%
N#CCCN/N=C(/Cc1nc2ccccc2[nH]1)c1ccc(Cl)cc1	30*	67*	.	?	-5%
Cc1cc(Sc2nnc(/N=C/N(C)C)s2)c2ccccc2n1	-1	-15	?	?	1%
CCCCCc1ccc(OCCCC[n+]2ccc(C)cc2)c(CCCCC)c1	-3	0	39%	0.47µM*	3%
Cc1cccc(C)c1NC(=O)CN(C)C(=O)CN1C(=O)NC(C)(C)C1=O	.	.	1%	-2%	.
SMILES	CHX counter	Shiga inhibitor	Pf growth 96h	Pf growth 48h	LmPK inhibitor
Cc1c(NC(=O)CCc2ccccc2)cccc1[N+](=O)[O-]	5	16	-79%	11%	-1%
COc1cccc(/C=N/NC(=S)NC2CC3CCC2C3)c1OC (stereo not drawn)	-1	-5	4.7µM*	6.6µM*	-1%
O=C(CNC(=O)[C@@H]1Cc2ccccc2CN1)Nc1ccc2c(c1)OCCO2	37*	60*	53%	42%	2%
Cc1nn(-c2ccccc2)c2nc(N)c(C#N)c(-c3ccc(F)cc3)c12	6	3	?	12µM*	10%
COc1ccc(OC)c(CNC(=O)C(C)n2nc(C)c3c(C)n(-c4ccccc4)nc3c2=O)c1 (stereo not drawn)	-6	-4	?	-10%	-8%
Cc1ccsc1S(=O)(=O)N1CCCC(CCC(=O)NCc2ccccc2F)C1 (stereo not drawn)	7	14	14%	-9%	1%
COc1ccc(C2CC(=O)Oc3cc(C)c(Cl)c(C)c32)cc1 (stereo not drawn)	18	i	.	.	.
Cc1ccc2c(c1)N(S(=O)(=O)c1ccc3c(c1)NC(=O)CC(=O)N3)CCO2	-1	8	8.3µM*	7%	1%
O=C(CSc1nnc(COc2ccc(Cl)cc2)o1)N1CCOCC1	-5	1	?	-1%	8%
